Assay outcomes: PubChem, National Center for Advancing Translational Sciences (NCATS)
Rab9 promoter act = Rab9 promoter activation; AID 485297; Huh7 Rab9 promoter-luciferase reporter, luminescence, 24 h; actives 2.8% (n = 320,000); Potency, µM (doses to about 9.22 µM), most hits filed as activators; also: nearly all actives have a fitted effect of over 60% in size
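Measured in stably transfected Huh7 cells bearing a Rab9 promoter–luciferase construct: 24 h compound treatment at 37 °C, followed by luminescence detection.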
Luc counter = blocks Kinase-Glo luciferase, a counter-screen artifact; Q27757; Kinase-Glo luciferase, ATP luminescence, 8 min; Potency, µM (doses to about 38.3 µM), most hits filed as inhibitors; actives 0.28% (n = 200,000); AID 1379; also: nearly all actives have a fitted effect of over 60% in size
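Compounds were added to a substrate mix at pH 7.2 (50 mM imidazole, 10 uM ATP, within the enzyme's linear range), followed by Kinase-Glo detection reagent; luminescence was measured after 8 minutes at ambient temperature.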
ELG1 genotoxic = inducers of genotoxicity in HEK293T ELG1-luciferase cells | HEK293T ELG1-luciferase reporter, luminescence, 16 h | Potency, µM (titrated, usually from 46 µM), usual class: activators | actives 1.3% (n = 330,000) | AID 504466; also: nearly all actives have a fitted effect of over 60% in size
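After overnight (16 hr) compound treatment at 37 °C, ELG1-luciferase HEK293T cells were lysed with ONE-Glo; luminescence quantified 30 min later at room temperature.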
SMN2 splice up = increases expression of the SMN2 splice variant. HEK293 SMN2-luciferase splicing reporter, luminescence, 30-36 h. Potency, µM (doses to about 46.1 µM), actives largely listed as activators. actives 2.8% (n = 210,000). AID 1458; also: nearly all actives have a fitted effect of over 55% in size
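HEK293 cells carry an SMN2 minigene-luciferase reporter in which exon 7 inclusion puts luciferase in frame. Cells were seeded at 2000 cells/well, attached for 10-12 hours, then exposed to compounds for 30-36 hours at 37C before ONE-Glo luminescence.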
NPC1 promoter act = NPC1 promoter activation; actives 2.4% (n = 320,000); Huh7 NPC1 promoter luciferase reporter, 24 h; AID 485313; Potency, µM (series often up to 9.22 µM), usual class: activators; also: nearly all actives have a fitted effect of over 60% in size
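Luminescence read-out of NPC1 promoter-driven luciferase in stably transfected Huh7 cells; compounds delivered in DMSO and left 24 h at 37C, 5% CO2, qHTS titration format.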
FLuc modulator = counter-screen for miR-21 project: firefly luciferase inhibitors or activators; Potency, µM (highest dose often 57.5 µM), hits mostly inhibitors; actives 6.9% (n = 360,000); purified FLuc, Km substrates, luminescence inhibition; P08659; also: nearly all actives have a fitted effect of over 55% in size
Target sequence (P08659 whole entry, looked up): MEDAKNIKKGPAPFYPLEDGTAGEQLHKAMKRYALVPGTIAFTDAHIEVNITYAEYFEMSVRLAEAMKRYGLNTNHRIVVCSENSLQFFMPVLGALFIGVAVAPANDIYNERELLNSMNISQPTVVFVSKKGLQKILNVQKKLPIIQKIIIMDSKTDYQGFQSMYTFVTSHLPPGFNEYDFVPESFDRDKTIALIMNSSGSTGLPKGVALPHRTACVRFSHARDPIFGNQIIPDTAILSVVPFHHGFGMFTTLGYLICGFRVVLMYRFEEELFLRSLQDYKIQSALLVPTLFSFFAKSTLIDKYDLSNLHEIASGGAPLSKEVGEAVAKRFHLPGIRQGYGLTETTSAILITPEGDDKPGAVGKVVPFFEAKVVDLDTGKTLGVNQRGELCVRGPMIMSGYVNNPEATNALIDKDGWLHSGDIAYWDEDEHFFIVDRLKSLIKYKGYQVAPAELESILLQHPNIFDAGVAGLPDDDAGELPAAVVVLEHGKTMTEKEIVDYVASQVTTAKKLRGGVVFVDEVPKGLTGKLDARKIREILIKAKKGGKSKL
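Purified P. pyralis luciferase (10nM final) with 10uM D-luciferin and 10uM ATP (Km levels) in 50mM Tris acetate pH 7.5, 10mM Mg acetate, 0.01% Tween-20, 0.05% BSA; qHTS 6-point titration, ~60 µM downward; luminescence read.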
Hits are given with their value; - = inactive; ? = inconclusive; . = no result given; [ ] = dose if it differs, or a comment. The list is not random: actives were taken first. Their share in the collection is about 7.5%. Calls follow the shape of the dose curve; as a rule, active = well fitted curve in the direction sought with a large enough effect; inconclusive = small, poorly fitted or top-dose-only effect, or another doubt; inactive = no such curve, though single readings can be large; an effect the other way counts as inactive or inconclusive.

SMILES | Rab9 promoter act | Luc counter | ELG1 genotoxic | SMN2 splice up | NPC1 promoter act | FLuc modulator
COc1cccc(CCNC(=O)c2cnc3sc(N4CCOCC4)nn3c2=O)c1 | . | . | . | - | . | -
C/C(=N\OCc1cccc(C(=O)O)c1)c1ccc(Cl)cc1 | 0.089µM | . | ? | . | ? | 0.095µM
COc1cccc(C(=O)NC2=NCCS2)c1 | 0.56µM | - | ? | 2µM | 1µM | 6µM
CCCCOC(=O)c1c(C)oc2c1cc(NS(=O)(=O)c1cc(OC)ccc1OC)c1ccccc12 | . | . | . | - | . | -
COc1ccc(N(Cc2cc3cccc(C)c3[nH]c2=O)C(=O)c2cccc(Cl)c2)cc1 | . | . | . | - | . | -
CCOc1ccc(-c2nonc2NC(=O)c2oc3c(C)c(C)ccc3c2C)cc1OCC | . | . | . | - | . | -
COc1ccc(OC)c(N(CC(=O)NCc2ccccc2)S(=O)(=O)c2ccccc2)c1 | . | . | . | - | . | -
O=C1CCCCC1Sc1nnc(Nc2ccccc2)s1 (stereo not given) | 3.2µM | - | ? | 10µM | 2.5µM | 19µM
COc1ccccc1-n1cnc2cc(C(=O)NCc3ccco3)ccc21 | - | - | - | - | - | -
Cc1cc(C)n(-c2nc3c(c(=O)[nH]c(=O)n3C)n2CCc2ccccc2)n1 | - | - | - | 14.1µM | - | -
CCCCCc1ccc(-c2cn(Cc3cccc(OC)c3)nn2)cc1 | - | . | - | . | - | ?
Cc1ccc(C(=O)Nc2ccc(NC(=O)c3ccco3)c(C)c2)cc1 | - | . | ? | . | - | 5.4µM
O=C(CCc1ccccc1)Nc1ccc2ccccc2n1 | 1.1µM | - | ? | 13µM | 3.2µM | 6.7µM
Cc1cccc(OC(=O)c2ccc3nccnc3c2)c1 | - | - | - | - | - | 15µM
CCc1ccc(S(=O)(=O)c2nnn3c2nc(NCc2cccs2)c2sccc23)cc1 | . | . | . | . | . | -
O=C1NC2(CCCCC2)C(=O)N1/N=C/c1ccc(O)cc1O | - | - | - | - | - | 17µM
CCOC(=O)c1cc(-c2ccc(C)cc2)n(CCC(=O)Nc2nc3c(C)cccc3s2)c1C | . | . | . | - | . | -
CCCCn1c(N)c(N(CCOC)C(=O)c2ccc(S(=O)(=O)N3CCC(C)CC3)cc2)c(=O)[nH]c1=O | - | . | - | . | - | -
COc1cccc(NC(=O)CSc2ncc(S(=O)(=O)c3ccccc3)c(=O)[nH]2)c1 | - | . | - | . | - | -
COc1cccc(NC(=O)Nc2ccc3nc(N4CCN(C)CC4)cc(C)c3c2)c1 | . | . | . | . | . | 12µM
COc1ccccc1N/N=C/c1c(CO)cnc(C)c1O | - | - | - | - | - | 13.5µM
Cc1ccsc1C(=O)NNC(=S)NCC(C)C | - | - | - | - | - | -
COc1ccc(-n2nc(-c3ccc(C)cc3)c3cnc4cc(F)c(F)cc4c32)cc1 | . | . | . | - | . | -
O=C(/C=C/c1ccc2c(c1)OCO2)NCc1ccco1 | - | - | - | - | - | ?
CCOC(=O)c1ccc(NC(=O)c2cc3ccccc3o2)cc1 | ? | - | - | - | ? | 9.5µM
SMILES | Rab9 promoter act | Luc counter | ELG1 genotoxic | SMN2 splice up | NPC1 promoter act | FLuc modulator
O=C(COC(=O)[C@H](Cc1c[nH]c2ccccc12)NC(=O)c1ccc(Cl)cc1)Nc1ccc2c(c1)OCO2 | - | - | - | - | - | 16.9µM
CN(C)C(=O)c1cn(-c2ccccc2)nc1-c1cc2ccccc2o1 | - | - | - | - | - | 24µM
O=C(O)c1cc(/C=C/c2ccc(N3CCOCC3)c([N+](=O)[O-])c2)nc2ccccc12 | ? | . | ? | . | ? | 1.2µM
CN1CCC(=O)N([C@H](CSc2ccc(Br)cc2)c2ccccc2)CC1 | ? | . | ? | . | ? | 16.9µM
COc1ccc(OC)c(NC(=O)c2ccc3c(Cl)c4c(nc3c2)CCCC4)c1 | . | . | . | - | . | -
COc1cccc(CSc2nc3cc(C(=O)NC4CCCC4)ccc3c(=O)n2Cc2ccccc2)c1 | . | . | . | . | . | -
COc1cccc(CN2CCCC(C(=O)Nc3ccc(-c4cscn4)cc3)C2)c1 (stereo not given) | - | . | - | . | - | -
COc1ccc(-c2cn3ccccc3n2)cc1OC | 3.2µM | 11µM | ? | 18µM | 3.2µM | 3.4µM
CCOC(=O)c1ccc(NC(=O)c2cn(-c3ccccc3)nc2-c2ccc(OC)c(OC)c2)cc1 | . | . | . | - | . | -
CCOC(=O)c1cc(-c2cccc(C(F)(F)F)c2)nc2nc(SC)[nH]c(=O)c12 | - | - | - | - | - | 12µM
c1csc(-c2nc(-c3ccc(-c4ccon4)s3)no2)c1 | 0.355µM | . | 2.31µM | . | 0.562µM | 0.601µM
Cc1cc(C)nc(S/C=C/C(=O)c2ccccc2F)n1 | - | . | ? | . | - | 1.51µM
CCCSc1nnc2c(n1)OC(c1sccc1C)Nc1ccccc1-2 (stereo not given) | . | . | . | 3.16µM | . | ?
CCc1ccc(OCc2ccc(C(=O)O)o2)cc1 | ? | . | ? | . | ? | 2.1µM
CCc1ccc(S(=O)(=O)NCc2ccc3c(c2)CCN3C(=O)c2ccc(C)cc2)cc1 | . | . | . | . | . | -
Cc1ccc(NC(=O)Cn2c(-c3nonc3N)nc3ccccc32)cc1C | . | . | . | 10µM | . | -
COc1ccccc1NS(=O)(=O)c1ccc(C(=O)OCC(=O)NCc2ccco2)cc1 | - | - | - | - | - | -
Cc1ccc(SCc2nc3ccccc3n2CC(=O)Nc2ccccc2)cc1 | - | - | - | - | - | 15µM
O=C(Nc1ccc(F)cc1)Nc1ccc2snnc2c1 | . | . | . | - | . | 24µM
